Among the data in PubChem BioAssay AID652154 (Broad Institute, 2013) are inhibition values, retold here.

Each structure is given as a SMILES string. Values joined by “and” are separate entries in the source; they are usually repeats but may differ in a detail not shown here. Identical values can stand only once. In all, about 360,000 compounds went through this assay and about 4,200 (1.2%) were called active. The entries come from a sample that favours actives as a whole. A number with no mark means an inactive call.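 How the source made its calls: active means mean replicate inhibition at least 60% with every replicate also reaching 60%; inconclusive means only one of the two criteria is met; inactive means mean below 60% and not all replicates reaching 60%.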

A short description of the experiment: PAX8 transcriptional activity inhibition in RMG-I – RMG-I cells, luciferase, single concentration, primary screen (AID 652154).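 Further: luciferase light reporting Pax8 driven TPO promoter activity; plate controls were median of neutral control wells for no effect and mitoxantrone controls for full effect.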 The conditions noted are these: RMG-I TPO-luciferase reporter, SteadyGlo, 24 h; at 12.6 µM; active compounds read high. On the technique in general: A reporter such as luciferase makes a cellular process visible.
`CC(C)NC(=O)N1CCCCN2[C@@H](CO)[C@@H](c3ccc(C#Cc4ccccc4)cc3)[C@@H]2C1`: the inhibition is 1.5%.

As to `CC(C)(COC(=O)Nc1ccccc1)COC(=O)Nc1ccccc1`, the inhibition is -10.7%.

With `O=C(Nc1ccccc1)N1CCCCN2[C@H](CO)[C@@H](c3ccc(C#Cc4ccccn4)cc3)[C@H]2C1`, the inhibition was 10.2%.

With `CCC(=O)Nc1ccc2c(c1)C(=O)N(C)[C@@H]1CC[C@@H](CC(=O)Nc3cccc(OC)c3)O[C@@H]1CO2`, the inhibition was 8.78%.

With `CN(C(=O)CCN1C(=O)/C(=C/c2ccccc2F)SC1=S)C1CCS(=O)(=O)C1` (centres undefined), the inhibition was 74.1% (active).

As to `C[C@@H]1CN([C@H](C)CO)C(=O)c2cc(NC(=O)Nc3ccc4c(c3)OCO4)ccc2O[C@@H](C)CCCCO[C@@H]1CN(C)Cc1ccc2c(c1)OCO2`, the inhibition was 25.2%.

On to `C[C@H]1CN([C@@H](C)CO)C(=O)Cc2cc(NC(=O)NC3CCCCC3)ccc2O[C@H]1CN(C)S(=O)(=O)c1cccs1`, for which the inhibition is 11.1%.

Consider `C[C@@H]1CN([C@@H](C)CO)C(=O)c2cc(-c3cncnc3)cnc2O[C@H]1CN(C)Cc1cncnc1`, for which the inhibition was -3.91%.

For the compound `CC(C)NC(=O)Nc1ccc2c(c1)C(=O)N([C@@H](C)CO)C[C@@H](C)[C@H](CN(C)C(=O)Cc1ccccc1)OCCCC[C@H](C)O2`, the inhibition was 4.73%.

For the compound `O=C(Cc1ccccc1)N1C[C@@H]2[C@H](c3ccccc31)[C@@H](CO)N2C(=O)C1CCOCC1`, the inhibition is 10.4%.

For the compound `COc1ccc(NC(=O)Nc2ccc3c(c2)C(=O)N([C@@H](C)CO)C[C@H](C)[C@H](CN(C)CC2CCCCC2)O3)cc1`, the inhibition was -0.963%.

Take `CCC(=O)N1[C@@H]2c3ccc(-c4ccc(F)cc4)c(=O)n3C[C@H]1[C@H](CO)[C@H]2C(=O)N(C)C`: the inhibition is 7.01%.

Turning to `CCCN1C[C@@H](C)[C@@H](OC)CN(C)C(=O)c2ccc(NC(=O)c3ccc(F)cc3)cc2OC[C@@H]1C`, the inhibition is -1.32%.

On to `CN1CCN(c2ccc(NC(=O)c3ccc4c(c3)[nH]c(=O)n4Cc3ccc(F)cc3)cc2)CC1`, for which the inhibition is 1.33%.

Take `COc1cc(/C=N/NC(=O)c2ccc(N3CCCC3=O)cc2)ccc1O`: the inhibition is 86.3% (active).

Take `Cc1onc(NC(=O)c2ccc([N+](=O)[O-])o2)c1Br`: the inhibition is 12.3%.

In the case of `COc1ccc(-c2cc(C(F)(F)F)nc(S(C)(=O)=O)n2)cc1OC`, the inhibition was 122% (active).

With `COc1ccc(NC(=O)N(C)C[C@H]2OCCCC[C@H](C)Oc3ccc(NS(=O)(=O)c4ccc(Cl)cc4)cc3C(=O)N([C@@H](C)CO)C[C@H]2C)cc1`, the inhibition was -13.3%.

Turning to `COc1ccc(S(=O)(=O)Nc2cccc3c2O[C@@H](CN(C)Cc2ccc(-c4ccccc4)cc2)[C@H](C)CN([C@H](C)CO)C3=O)cc1`, the inhibition was -16.5%.

Consider `C[C@@H]1CCCCO[C@H](CN(C)C(=O)NC2CCCCC2)[C@H](C)CN([C@H](C)CO)C(=O)c2cc(NC(=O)Nc3ccc(F)cc3)ccc2O1`, for which the inhibition is 70.7% (active).

As for `Cc1onc(-c2ccccc2)c1C(=O)N=C(N)c1ccc(Cl)cc1`, the inhibition is 8.52%.

As to `COc1ccc(C#Cc2ccc([C@@H]3[C@H](CO)N4C(=O)CN(C(C)=O)C[C@@H]34)cc2)cc1`, the inhibition was -10.2%.

`Cc1noc(C)c1NC(=O)Nc1ccc2c(c1)C(=O)N([C@@H](C)CO)C[C@@H](C)[C@H](CN(C)C(=O)Nc1ccc(C(F)(F)F)cc1)OCCCC[C@@H](C)O2`: the inhibition is -4.84%.

For the compound `CCCCCCCCN1C(=O)[C@@H](CC(=O)NCc2ccccc2)C[C@@]2(C(=O)OC)C1=C[C@H](C(C)(C)C)O[C@@H]2C`, the inhibition is 19.6%.

In the case of `CC(C)NC(=O)Nc1ccc2c(c1)C(=O)N([C@H](C)CO)C[C@H](C)[C@@H](CN(C)Cc1ccc(C(F)(F)F)cc1)OCCCC[C@@H](C)O2`, the inhibition is -13.6% and 26.1%.

With `COCC#Cc1ccc2c(c1)O[C@@H](CN(C)Cc1cccnc1)[C@@H](C)CN([C@H](C)CO)S2(=O)=O`, the inhibition was -14.2%.

Turning to `Clc1ccc2nc(-c3ccccc3)nc(C(Cl)Cl)c2c1`, the inhibition was 32.4%.

`COc1cc(OC)cc(C(=O)NCCSCc2ccco2)c1`: the inhibition was 3.2%.

As for `C[C@H]1CN([C@@H](C)CO)S(=O)(=O)c2ccc(-c3cccc(C#N)c3)cc2O[C@H]1CN(C)C(=O)c1ccccc1`, the inhibition is 15.6%.

`O=c1oc2ccccc2cc1-c1cn(-c2ccccc2)c(=S)[nH]1`: the inhibition was 62.6% (active).

`CO[C@H]1CN(C)C(=O)c2ccc(NS(=O)(=O)c3cn(C)cn3)cc2OC[C@@H](C)N(CC2CC2)C[C@H]1C`: the inhibition was -11.1%.

For `CCCNC(=O)Nc1ccc2c(c1)C(=O)N(C)[C@H]1CC[C@H](CC(=O)NC3CCC3)O[C@H]1CO2`, the inhibition was -6.66%.

Take `CCCC#Cc1ccc2c(c1)O[C@@H](CN(C)C(=O)CC)[C@H](C)CN([C@H](C)CO)S2(=O)=O`: the inhibition was -8.15%.

With `O=C(NC1CCC1)[C@@H]1[C@@H](CO)[C@@H]2Cn3c(ccc(/C=C/c4ccccc4)c3=O)[C@@H]2N1Cc1ccncc1`, the inhibition was 7.46%.

Turning to `O=C([C@H]1[C@H](CO)[C@H]2Cn3c(ccc(C4=CCCC4)c3=O)[C@@H]1N2C(=O)c1ccncc1)N1CCCCC1`, the inhibition is 0.28%.

Usually inhibition stands for the relative decrease from the control value, in per cent.
